# Assays:
# [1] = molecular target: T1, Ephrin type-B receptor 2 (Homo sapiens) (UniProt P29323); settings: at 1 µM
# T1 sequence (whole entry): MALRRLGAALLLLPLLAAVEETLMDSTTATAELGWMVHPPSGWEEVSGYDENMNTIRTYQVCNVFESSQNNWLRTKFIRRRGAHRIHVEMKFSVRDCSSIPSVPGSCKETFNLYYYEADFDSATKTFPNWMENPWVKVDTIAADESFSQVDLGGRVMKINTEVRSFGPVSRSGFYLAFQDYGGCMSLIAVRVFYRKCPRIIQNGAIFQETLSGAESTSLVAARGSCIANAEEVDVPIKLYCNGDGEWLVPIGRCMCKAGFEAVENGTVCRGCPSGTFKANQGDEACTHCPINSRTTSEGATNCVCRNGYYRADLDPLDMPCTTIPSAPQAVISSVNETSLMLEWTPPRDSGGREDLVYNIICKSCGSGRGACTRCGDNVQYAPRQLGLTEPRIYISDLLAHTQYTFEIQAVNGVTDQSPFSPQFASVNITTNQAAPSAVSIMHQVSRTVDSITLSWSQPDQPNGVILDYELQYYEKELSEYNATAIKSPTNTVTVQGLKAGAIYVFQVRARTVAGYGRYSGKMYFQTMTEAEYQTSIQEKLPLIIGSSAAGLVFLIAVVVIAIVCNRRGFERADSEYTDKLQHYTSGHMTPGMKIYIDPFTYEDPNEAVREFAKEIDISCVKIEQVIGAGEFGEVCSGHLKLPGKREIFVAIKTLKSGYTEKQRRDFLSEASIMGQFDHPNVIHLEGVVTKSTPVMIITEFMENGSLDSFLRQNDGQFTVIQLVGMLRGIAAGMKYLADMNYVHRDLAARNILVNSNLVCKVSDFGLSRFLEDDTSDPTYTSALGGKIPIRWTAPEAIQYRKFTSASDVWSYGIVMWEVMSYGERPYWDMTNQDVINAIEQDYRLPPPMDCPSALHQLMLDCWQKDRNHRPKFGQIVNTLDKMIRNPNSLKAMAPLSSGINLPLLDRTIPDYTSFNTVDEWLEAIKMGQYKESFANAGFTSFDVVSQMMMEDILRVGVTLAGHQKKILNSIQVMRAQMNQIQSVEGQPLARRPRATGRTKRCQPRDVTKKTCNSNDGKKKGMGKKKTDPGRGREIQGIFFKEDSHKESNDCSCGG
# [2] = molecular target: T2, Ephrin type-B receptor 3 (Homo sapiens) (UniProt P54753); settings: at 0.1 µM
# T2 sequence (whole entry): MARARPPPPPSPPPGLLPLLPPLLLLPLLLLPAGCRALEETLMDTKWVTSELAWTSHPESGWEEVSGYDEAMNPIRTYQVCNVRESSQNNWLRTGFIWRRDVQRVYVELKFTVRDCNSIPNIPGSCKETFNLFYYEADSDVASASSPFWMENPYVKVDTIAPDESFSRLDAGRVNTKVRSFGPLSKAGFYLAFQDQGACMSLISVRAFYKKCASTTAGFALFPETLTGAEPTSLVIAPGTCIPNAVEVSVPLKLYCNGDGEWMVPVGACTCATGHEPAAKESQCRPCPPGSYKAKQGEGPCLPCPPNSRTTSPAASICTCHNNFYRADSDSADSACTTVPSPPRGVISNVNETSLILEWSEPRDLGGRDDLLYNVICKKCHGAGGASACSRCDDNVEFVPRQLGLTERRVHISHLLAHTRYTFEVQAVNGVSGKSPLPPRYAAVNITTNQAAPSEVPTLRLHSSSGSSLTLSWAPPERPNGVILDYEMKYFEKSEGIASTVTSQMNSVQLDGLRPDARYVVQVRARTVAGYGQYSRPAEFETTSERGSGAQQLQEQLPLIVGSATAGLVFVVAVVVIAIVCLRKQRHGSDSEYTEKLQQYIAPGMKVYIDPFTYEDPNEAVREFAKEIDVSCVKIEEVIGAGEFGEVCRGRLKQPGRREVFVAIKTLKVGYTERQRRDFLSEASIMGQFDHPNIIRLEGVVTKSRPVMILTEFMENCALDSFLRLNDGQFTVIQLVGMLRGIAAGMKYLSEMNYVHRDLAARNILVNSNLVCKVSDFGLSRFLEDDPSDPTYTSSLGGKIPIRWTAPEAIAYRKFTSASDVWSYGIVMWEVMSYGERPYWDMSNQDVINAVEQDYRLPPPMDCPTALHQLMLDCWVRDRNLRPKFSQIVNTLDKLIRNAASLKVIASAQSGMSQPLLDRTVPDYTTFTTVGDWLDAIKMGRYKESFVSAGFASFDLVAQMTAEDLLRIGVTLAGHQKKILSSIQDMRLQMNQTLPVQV
# [3] = molecular target: T2, Ephrin type-B receptor 3 (Homo sapiens); settings: at 1 µM
# [4] = molecular target: T3, Ephrin type-B receptor 4 (Homo sapiens) (UniProt P54760); settings: at 0.1 µM
# T3 sequence (whole entry): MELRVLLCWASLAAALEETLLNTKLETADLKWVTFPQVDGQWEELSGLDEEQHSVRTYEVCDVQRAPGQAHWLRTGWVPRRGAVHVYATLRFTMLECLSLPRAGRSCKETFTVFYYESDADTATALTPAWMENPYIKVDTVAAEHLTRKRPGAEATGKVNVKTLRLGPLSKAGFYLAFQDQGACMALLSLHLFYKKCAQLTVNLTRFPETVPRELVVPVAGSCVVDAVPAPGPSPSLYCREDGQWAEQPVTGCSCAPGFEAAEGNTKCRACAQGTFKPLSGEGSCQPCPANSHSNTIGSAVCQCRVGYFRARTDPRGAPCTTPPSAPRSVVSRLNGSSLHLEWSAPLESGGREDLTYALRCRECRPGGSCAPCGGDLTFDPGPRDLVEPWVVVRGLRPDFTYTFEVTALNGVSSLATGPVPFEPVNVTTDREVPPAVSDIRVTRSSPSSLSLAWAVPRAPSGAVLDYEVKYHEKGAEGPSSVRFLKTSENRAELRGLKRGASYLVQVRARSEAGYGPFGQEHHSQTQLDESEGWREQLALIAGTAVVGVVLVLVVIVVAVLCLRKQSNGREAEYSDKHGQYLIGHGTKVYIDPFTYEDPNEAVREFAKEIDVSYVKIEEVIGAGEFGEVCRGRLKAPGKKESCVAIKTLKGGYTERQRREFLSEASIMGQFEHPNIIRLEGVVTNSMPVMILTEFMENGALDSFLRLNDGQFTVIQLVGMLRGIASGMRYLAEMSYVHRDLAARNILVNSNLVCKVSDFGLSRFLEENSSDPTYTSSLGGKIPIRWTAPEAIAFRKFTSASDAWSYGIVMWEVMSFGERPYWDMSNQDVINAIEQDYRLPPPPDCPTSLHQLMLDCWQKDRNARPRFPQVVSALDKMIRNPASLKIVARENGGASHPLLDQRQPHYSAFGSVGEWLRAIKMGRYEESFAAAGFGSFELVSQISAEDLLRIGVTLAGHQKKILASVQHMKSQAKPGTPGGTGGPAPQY
# [5] = molecular target: T3, Ephrin type-B receptor 4 (Homo sapiens); settings: at 1 µM
# [6] = molecular target: Receptor tyrosine-protein kinase erbB-2 (Homo sapiens) (UniProt P04626); settings: at 0.1 µM
# [7] = molecular target: Receptor tyrosine-protein kinase erbB-2 (Homo sapiens) (UniProt P04626); settings: at 1 µM
# [8] = molecular target: Receptor tyrosine-protein kinase erbB-4 (Homo sapiens) (UniProt Q15303); settings: at 0.1 µM
# [9] = molecular target: Receptor tyrosine-protein kinase erbB-4 (Homo sapiens) (UniProt Q15303); settings: at 1 µM
# [10] = molecular target: Tyrosine-protein kinase Fer (Homo sapiens) (UniProt P16591); settings: at 0.1 µM;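 also: reported figures are averaged percent inhibition of FER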
# Tyrosine-protein kinase Fer (Homo sapiens), sequence (P16591 whole entry, looked up): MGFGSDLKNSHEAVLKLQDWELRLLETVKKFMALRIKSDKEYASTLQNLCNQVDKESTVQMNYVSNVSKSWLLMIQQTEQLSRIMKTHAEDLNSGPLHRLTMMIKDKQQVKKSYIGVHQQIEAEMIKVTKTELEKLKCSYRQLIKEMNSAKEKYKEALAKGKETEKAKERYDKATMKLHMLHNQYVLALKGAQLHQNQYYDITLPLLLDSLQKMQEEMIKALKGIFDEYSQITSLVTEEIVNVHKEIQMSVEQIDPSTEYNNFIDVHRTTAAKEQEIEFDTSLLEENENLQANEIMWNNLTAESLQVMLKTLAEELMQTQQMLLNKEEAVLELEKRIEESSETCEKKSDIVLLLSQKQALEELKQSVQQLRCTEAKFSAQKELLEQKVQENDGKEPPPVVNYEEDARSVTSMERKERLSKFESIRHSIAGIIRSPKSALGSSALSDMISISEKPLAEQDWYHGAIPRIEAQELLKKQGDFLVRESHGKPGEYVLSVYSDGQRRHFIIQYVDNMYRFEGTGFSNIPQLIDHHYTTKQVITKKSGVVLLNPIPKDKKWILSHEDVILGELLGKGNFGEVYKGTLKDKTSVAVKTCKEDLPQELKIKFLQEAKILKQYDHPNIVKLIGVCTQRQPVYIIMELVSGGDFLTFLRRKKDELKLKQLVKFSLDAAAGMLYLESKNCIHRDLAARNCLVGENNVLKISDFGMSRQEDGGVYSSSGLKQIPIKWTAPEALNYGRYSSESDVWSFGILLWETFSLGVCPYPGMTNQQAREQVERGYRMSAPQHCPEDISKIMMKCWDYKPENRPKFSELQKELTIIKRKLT
# Receptor tyrosine-protein kinase erbB-4 (Homo sapiens), sequence (Q15303 whole entry): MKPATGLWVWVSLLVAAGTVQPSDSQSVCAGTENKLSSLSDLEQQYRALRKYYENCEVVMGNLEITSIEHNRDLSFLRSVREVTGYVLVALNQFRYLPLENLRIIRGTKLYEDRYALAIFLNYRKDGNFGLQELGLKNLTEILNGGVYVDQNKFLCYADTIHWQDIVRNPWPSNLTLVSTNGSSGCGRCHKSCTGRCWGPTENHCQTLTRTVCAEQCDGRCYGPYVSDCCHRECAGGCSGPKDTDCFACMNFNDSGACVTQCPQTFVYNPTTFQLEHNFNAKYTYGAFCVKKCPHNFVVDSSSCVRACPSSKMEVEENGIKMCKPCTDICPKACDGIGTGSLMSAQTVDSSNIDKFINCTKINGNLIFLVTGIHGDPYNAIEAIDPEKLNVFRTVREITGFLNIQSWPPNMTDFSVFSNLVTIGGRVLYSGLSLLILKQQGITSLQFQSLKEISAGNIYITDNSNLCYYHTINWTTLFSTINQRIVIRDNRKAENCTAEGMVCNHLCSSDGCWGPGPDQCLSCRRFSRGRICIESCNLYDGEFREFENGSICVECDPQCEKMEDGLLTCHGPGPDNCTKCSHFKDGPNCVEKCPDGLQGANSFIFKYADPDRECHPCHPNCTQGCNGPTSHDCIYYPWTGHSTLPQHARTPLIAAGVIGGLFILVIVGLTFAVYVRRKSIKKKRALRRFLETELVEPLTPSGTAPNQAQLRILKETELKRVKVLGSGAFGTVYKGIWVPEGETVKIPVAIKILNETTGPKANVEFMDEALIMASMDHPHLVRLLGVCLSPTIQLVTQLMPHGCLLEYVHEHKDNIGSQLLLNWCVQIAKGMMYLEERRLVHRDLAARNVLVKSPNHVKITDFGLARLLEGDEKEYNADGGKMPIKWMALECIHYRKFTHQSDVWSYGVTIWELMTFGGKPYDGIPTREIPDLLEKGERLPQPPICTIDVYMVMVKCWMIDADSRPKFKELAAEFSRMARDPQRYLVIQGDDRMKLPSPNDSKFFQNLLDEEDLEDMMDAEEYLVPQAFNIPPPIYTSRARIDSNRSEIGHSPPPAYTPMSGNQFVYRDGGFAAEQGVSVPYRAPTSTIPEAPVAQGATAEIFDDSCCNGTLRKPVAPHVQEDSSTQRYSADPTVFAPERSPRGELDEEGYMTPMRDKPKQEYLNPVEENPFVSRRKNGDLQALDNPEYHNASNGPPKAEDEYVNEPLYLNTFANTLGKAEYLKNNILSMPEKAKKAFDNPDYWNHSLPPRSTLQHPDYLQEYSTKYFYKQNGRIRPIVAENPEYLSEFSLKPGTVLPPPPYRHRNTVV
# Receptor tyrosine-protein kinase erbB-2 (Homo sapiens), sequence (P04626 whole entry): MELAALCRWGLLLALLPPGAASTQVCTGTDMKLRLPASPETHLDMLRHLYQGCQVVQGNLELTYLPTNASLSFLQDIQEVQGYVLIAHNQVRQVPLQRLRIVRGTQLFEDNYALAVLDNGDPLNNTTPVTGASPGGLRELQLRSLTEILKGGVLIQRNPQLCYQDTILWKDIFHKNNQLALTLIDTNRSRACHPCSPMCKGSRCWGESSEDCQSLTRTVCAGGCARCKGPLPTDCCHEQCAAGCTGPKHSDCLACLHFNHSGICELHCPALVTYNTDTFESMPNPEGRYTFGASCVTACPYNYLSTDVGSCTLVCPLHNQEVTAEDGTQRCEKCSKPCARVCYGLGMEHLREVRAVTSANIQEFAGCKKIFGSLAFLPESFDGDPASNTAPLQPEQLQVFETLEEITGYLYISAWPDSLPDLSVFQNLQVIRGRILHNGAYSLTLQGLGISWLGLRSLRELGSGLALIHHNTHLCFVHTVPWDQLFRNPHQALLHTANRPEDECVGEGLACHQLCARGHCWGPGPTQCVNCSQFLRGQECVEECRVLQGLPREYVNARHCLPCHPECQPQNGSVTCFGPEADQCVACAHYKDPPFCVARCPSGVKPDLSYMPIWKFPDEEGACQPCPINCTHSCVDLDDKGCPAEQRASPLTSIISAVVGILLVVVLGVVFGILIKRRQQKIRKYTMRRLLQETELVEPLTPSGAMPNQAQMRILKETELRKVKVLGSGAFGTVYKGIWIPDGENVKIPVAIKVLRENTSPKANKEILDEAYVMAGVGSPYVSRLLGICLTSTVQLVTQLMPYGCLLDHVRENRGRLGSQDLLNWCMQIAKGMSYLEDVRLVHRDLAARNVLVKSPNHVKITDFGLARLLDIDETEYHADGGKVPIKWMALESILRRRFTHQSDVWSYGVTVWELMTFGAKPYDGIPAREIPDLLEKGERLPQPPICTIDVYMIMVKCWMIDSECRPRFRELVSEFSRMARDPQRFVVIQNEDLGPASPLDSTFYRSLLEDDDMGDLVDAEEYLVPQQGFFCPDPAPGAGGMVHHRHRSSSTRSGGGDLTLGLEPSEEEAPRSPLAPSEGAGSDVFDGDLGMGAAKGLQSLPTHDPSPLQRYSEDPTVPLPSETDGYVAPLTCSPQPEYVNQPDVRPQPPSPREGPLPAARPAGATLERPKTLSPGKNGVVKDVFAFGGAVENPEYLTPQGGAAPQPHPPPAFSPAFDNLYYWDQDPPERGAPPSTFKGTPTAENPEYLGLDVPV
Structure (SMILES),inhibition [1] [%],inhibition [2] [%],inhibition [3] [%],inhibition [4] [%],inhibition [5] [%],inhibition [6] [%],inhibition [7] [%],inhibition [8] [%],inhibition [9] [%],inhibition [10] [%]
O=C1Nc2ccc(C(=O)c3ccco3)cc2C1=Cc1cc(Cl)c(O)c(Cl)c1,15,4.56,5.53,3.11,2.52,0.77,4.54,12.2,15.8,2.31
O=C1NC(=O)C(c2cccc(Cl)c2)=C1Nc1ccc(O)c(Cl)c1,-8.35,2.73,-5.14,1.15,-0.03,0.29,-5.89,5.49,6.06,3.79
CCn1c(-c2nonc2N)nc2ccncc21,–,2.91,-1.68,-0.26,0.27,0.8,-4.21,7.5,9.71,2.5
COC(=O)Nc1nc2cc(Oc3cccc(NC(=O)Nc4cc(C(F)(F)F)ccc4F)c3)ccc2[nH]1,8.15,2.88,0.33,0.65,2.71,-1.15,-2.43,3.99,6.3,0.75
CCc1cccc(NC(=O)Nc2ccc(Oc3ccc4nc(NC(=O)OC)[nH]c4c3)cc2)c1,63,6.29,3.66,15.7,27.5,0.27,7,9.67,15.3,3.85
Fc1cccc(COc2ccc(Nc3ncnc4cc(-c5ccc[nH]5)sc34)cc2Cl)c1,6.05,0.75,-2.49,-1.44,-2.14,0.71,15.2,36.5,68.5,1.94
O=C(Nc1n[nH]c2nc(-c3ccco3)c(Br)cc12)C1CC1,5.48,4.64,3.95,2.69,3.48,1.49,-3.9,10.1,15.8,1.93
O=C1NC(=O)C(N2CCc3ccccc32)=C1c1ccc(Cl)cc1,12.6,7.43,6.04,3.92,1.54,0.97,-4.09,8.85,24,2.88
CCN1CCC(CC(=O)Nc2n[nH]c3nc(-c4cccs4)c(Br)cc23)CC1,1.96,-2.11,-3.61,-1.44,-2.19,-4.26,-1.56,-5.1,-7.08,0.22
Cc1ccc(C(=O)NC2CCCCC2)cc1-c1ccc(C(=O)NCC2CC2)cc1,7.74,5.37,1.76,1.61,0.58,-0.05,-2.24,13.3,17.9,5.55
CNC(=O)c1cncc(/C=C/c2c(Cl)cccc2Cl)c1,29.2,-2.12,2.92,2.4,74.1,3.2,3.13,-0.22,8.83,0.6
COc1ccc(-c2ccncc2)cc1C(N)=O,8.22,3.97,3.63,1,2.03,1.06,2.95,6.21,12.3,4.03
Cc1cccc(-c2n[nH]cc2-c2ccc3ncccc3n2)n1,5.67,2.71,1.95,-0.2,2.61,1.42,-0.81,2.27,4,0.04
COc1cc(C=NNc2ncnc3c2cnn3-c2ccccc2)ccc1O,18.2,3.59,-2.55,2.58,9.64,1.75,-2.49,3.71,6.51,-3.39
CCn1c(-c2nonc2N)nc2cncc(C(=O)N3CC[C@H](N)C3)c21,6.1,6.62,4.88,6.15,2.54,4.24,7.27,13.3,17.8,1.22
Cc1nnc(-c2ccc(C)c(-c3ccc(C(=O)Nc4cccc(C#N)c4)cc3)c2)o1,8.63,4.01,4.32,1.3,1.73,2.71,2.09,11,16.2,2
CC1=C(C(=O)Nc2ccc3[nH]ncc3c2)C(c2ccc3ccccc3c2)CC(=O)N1 (centres undefined),8.42,4.2,4.54,3.21,3.76,0.89,2.88,12.7,39.6,2.1

# Source: ChEMBL document CHEMBL1961873, “Compounds: GSK PKIS; Assays: Nanosyn kinase panel” (2012)
